The values below come from the supplement of paper PMC8728848.

Test in all cases: glycan array binding signal (z-score within array); higher = stronger binding
What all share (conditions): glycan notation: IUPAC condensed, linker removed

In experiment [1] the target is Fuc(a1-2)Gal(b1-3)GlcNAc(b1-3)[Fuc(a1-2)Gal(b1-3)GlcNAc(b1-6)]GalNAc. In outline: (§1)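 Glycan array data came from 3228 arrays in the Consortium for Functional Glycomics database, and only arrays with an available protein sequence were kept. Glycan names were put into IUPAC-condensed notation, and columns mapping to the same glycan were averaged. The binding signal is a within-array Z-score, averaged across arrays of one protein sequence run at different concentrations or buffers and across linkers. A negative Z-score can be read as non-binding.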

In experiment [2] the target is Fuc(a1-2)Gal(b1-3)[Fuc(a1-4)]GlcNAc(b1-3)[Gal(b1-4)GlcNAc(b1-6)]Gal(b1-4)Glc. In outline: as §1
Experiment [3] concerns the target Fuc(a1-2)Gal(b1-4)GlcNAc(b1-3)Gal(b1-4)GlcNAc(b1-3)Gal(b1-4)GlcNAc. A digest of the protocol: as §1
The target of experiment [4] is Fuc(a1-2)Gal(b1-4)GlcNAc(b1-6)GalNAc. A digest of the protocol:
as §1

The target of experiment [5] is Fuc(a1-2)[Gal(a1-3)]Gal(b1-3)GlcNAc(b1-2)Man(a1-3)[Fuc(a1-2)[Gal(a1-3)]Gal(b1-3)GlcNAc(b1-2)Man(a1-6)]Man(b1-4)GlcNAc(b1-4)[Fuc(a1-6)]GlcNAc. In outline: as §1
Experiment [6] has as its target Fuc(a1-2)[Gal(a1-3)]Gal(b1-3)GlcNAc(b1-6)GalNAc. In outline:
as §1

In experiment [7] the target is Fuc(a1-2)[GalNAc(a1-3)]Gal(b1-3)GlcNAc(b1-3)GalNAc. A digest of the protocol: as §1
The target of experiment [8] is Fuc(a1-3)[Gal(b1-4)]GlcNAc(b1-2)Man(a1-3)[Fuc(a1-3)[Gal(b1-4)]GlcNAc(b1-2)Man(a1-6)]Man(b1-4)GlcNAc(b1-4)GlcNAc. In outline: as §1
In experiment [9] the target is Gal(a1-3)Gal(b1-3)GlcNAc(b1-2)Man(a1-3)[Gal(a1-3)Gal(b1-3)GlcNAc(b1-2)Man(a1-6)]Man(b1-4)GlcNAc(b1-4)GlcNAc. In outline: as §1
Experiment [10] has as its target Gal(a1-3)Gal(b1-3)[Fuc(a1-4)]GlcNAc(b1-2)Man(a1-3)[Gal(a1-3)Gal(b1-3)[Fuc(a1-4)]GlcNAc(b1-2)Man(a1-6)]Man(b1-4)GlcNAc(b1-4)GlcNAc. A digest of the protocol: as §1
Experiment [11] deals with Gal(b1-2)Gal. In outline: as §1
Experiment [12] addresses Gal(b1-3)Gal. A digest of the protocol:
as §1

For experiment [13], the target named is Gal(b1-3)GalNAc(a1-3)[Fuc(a1-2)]Gal(b1-4)GlcNAc. In outline:
as §1

Experiment [14] concerns the target Gal(b1-3)GlcNAc(a1-6)Gal(b1-4)GlcNAc. A digest of the protocol: as §1
For experiment [15], the target named is Gal(b1-3)[Fuc(a1-4)]GlcNAc(b1-6)GalNAc. A digest of the protocol: as §1
The target of experiment [16] is Gal(b1-3)[GlcNAc(b1-6)]GalNAc. A digest of the protocol:
as §1

Experiment [17] concerns the target Gal(b1-4)GlcNAc(b1-2)Man(a1-3)[Gal(b1-4)GlcNAc(b1-2)Man(a1-6)][GlcNAc(b1-4)]Man(b1-4)GlcNAc(b1-4)[Fuc(a1-6)]GlcNAc. A digest of the protocol: as §1
The target in experiment [18] is Gal(b1-4)GlcNAc(b1-2)Man(a1-3)[GlcNAc(b1-2)Man(a1-6)]Man(b1-4)GlcNAc(b1-4)GlcNAc. A digest of the protocol: as §1
Experiment [19] has as its target Gal(b1-4)GlcNAc(b1-2)[Gal(b1-4)GlcNAc(b1-4)]Man(a1-3)[GlcNAc(b1-4)][Gal(b1-4)GlcNAc(b1-2)[Gal(b1-4)GlcNAc(b1-6)]Man(a1-6)]Man(b1-4)GlcNAc(b1-4)GlcNAc. In outline:
as §1

Experiment [20] addresses Gal(b1-4)GlcNAc(b1-3)Gal(b1-3)GalNAc. In outline: as §1
In experiment [21] the target is Gal(b1-4)GlcNAc(b1-3)Gal(b1-4)GlcNAc(b1-2)[Gal(b1-4)GlcNAc(b1-3)Gal(b1-4)GlcNAc(b1-6)]Man(a1-6)[Gal(b1-4)GlcNAc(b1-3)Gal(b1-4)GlcNAc(b1-2)Man(a1-3)]Man(b1-4)GlcNAc(b1-4)[Fuc(a1-6)]GlcNAc. In outline: as §1
The target in experiment [22] is Gal(b1-4)GlcNAc(b1-3)Gal(b1-4)GlcNAc(b1-3)Gal(b1-4)GlcNAc(b1-2)Man(a1-3)[Gal(b1-4)GlcNAc(b1-3)Gal(b1-4)GlcNAc(b1-3)Gal(b1-4)GlcNAc(b1-2)Man(a1-6)]Man(b1-4)GlcNAc(b1-4)GlcNAc. In outline:
as §1

Experiment [23] has as its target Gal(b1-4)GlcNAc(b1-3)Gal(b1-4)GlcNAc(b1-3)Gal(b1-4)GlcNAc(b1-2)Man(a1-3)[Gal(b1-4)GlcNAc(b1-3)Gal(b1-4)GlcNAc(b1-3)Gal(b1-4)GlcNAc(b1-2)Man(a1-6)]Man(b1-4)GlcNAc(b1-4)[Fuc(a1-6)]GlcNAc. In outline: as §1

Only a selection was taken, and the strongest signals are over-represented in it overall.

B1: AntigenI/IIC123 (Streptococcus mutans), C9E3B4 (protein)
chain: MASMTGGQQMGRIHFHYFKLAVQPQVNKEIRNNNDINIDRTLVAKQSVVKFQLKTADLPAGRDETTSFVLVDPLPSGYQFNPEATKAASPGFDVTYDNATNTVTFKATAATLATFNADLTKSVATIYPTVVGQVLNDGATYKNNFTLTVNDAYGIKSNVVRVTTPGKPNDPDNPNNNYIKPTKVNKNENGVVIDGKTVLAGSTNYYELTWDLDQYKNDRSSADTIQKGFYYVDDYPEEALELRQDLVKITDANGNEVTGVSVDNYTNLEAAPQEIRDVLSKAGIRPKGAFQIFRADNPREFYDTYVKTGIDLKIVSPMVVKKQMGQTGGSYENQAYQIDFGNGYASNIIINNVPKINPKKDVTLTLDPADTNNVDGQTIPLNTVFNYRLIGGIIPADHSEELFEYNFYDDYDQTGDHYTGQYKVFAKVDITFKDGSIIKSGAELTQYTTAEVDTAKGAITIKFKEAFLRSVSIDSAFQAESYIQMKRIAVGTFENTYINTVNGVTYSSLEHHHHHH
With B1, the “glycan array binding signal (z-score)” value in experiment [1] is 3.07; in [2], -0.704; in experiment [3], -0.137; in experiment [4], 3.81; in experiment [5], 0.417; in experiment [6], -1.42. For the same molecule, the “glycan array binding signal (z-score)” value was 2.85 in [7]; -0.441 in [8]; 3.54 in experiment [9]; 3.25 in [10]; -0.762 in [11]; -1.1 in experiment [12]. Further, the “glycan array binding signal (z-score)” value in experiment [13] is -0.841; in experiment [14], -1.82; in experiment [15], 1.06; in experiment [16], 0.715; in experiment [17], -1.3; in experiment [18] it was -0.939. Moreover, the “glycan array binding signal (z-score)” value in experiment [19] was 0.437; in [20], 0.003; in [21], 4.84; in [22] it was 2.33; in [23] it was 3.9.
